# Assay results from the supplement of paper PMC8728848.
# About 410 targets per protein were measured; listed, in parts, are those with the strongest signals and a random draw of the rest.
# How the values were obtained:
# Assay in all cases: glycan array binding signal (z-score within array); higher = stronger binding
# Conditions in all cases: glycan notation: IUPAC condensed, linker removed
# Gal3S(b1-3)GalNAc = target: Gal3S(b1-3)GalNAc
# In short: (§1)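 Glycan array data came from 3228 arrays in the Consortium for Functional Glycomics database, and only arrays with an available protein sequence were kept. Glycan names were put into IUPAC-condensed notation, and columns mapping to the same glycan were averaged. The binding signal is a within-array Z-score, averaged across arrays of one protein sequence run at different concentrations or buffers and across linkers. A negative Z-score can be read as non-binding.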
# Gal3S(b1-4)Glc = target: Gal3S(b1-4)Glc
# In short: as §1
# Gal6S(b1-3)GlcNAc = target: Gal6S(b1-3)GlcNAc
# In short: as §1
# Gal6S(b1-3)GlcNAc6S = target: Gal6S(b1-3)GlcNAc6S
# In short: as §1
# GalNAc(b1-3)GalNAc = target: GalNAc(b1-3)GalNAc
# In short: as §1
# [1] = target: GalNAc(b1-4)GlcNAc(b1-3)GalNAc(b1-4)GlcNAc
# In short: as §1
# Glc(b1-4)Glc = target: Glc(b1-4)Glc
# In short: as §1
# GlcA(b1-3)Gal = target: GlcA(b1-3)Gal
# In short: as §1
# [2] = target: GlcA3S(b1-3)Gal(b1-4)GlcNAc(b1-3)Gal(b1-4)Glc
# In short: as §1
# [3] = target: GlcNAc(a1-4)Gal(b1-4)GlcNAc(b1-3)Gal(b1-4)[Fuc(a1-3)]GlcNAc(b1-3)Gal(b1-4)[Fuc(a1-3)]GlcNAc
# In short: as §1
# [4] = target: GlcNAc(b1-2)Gal(b1-3)GalNAc
# In short: as §1
# [5] = target: GlcNAc(b1-2)Man(a1-3)[GlcNAc(b1-2)Man(a1-6)]Man(b1-4)GlcNAc(b1-4)GlcNAc
# In short: as §1
# [6] = target: GlcNAc(b1-2)[GlcNAc(b1-4)]Man(a1-3)[GlcNAc(b1-4)][GlcNAc(b1-2)Man(a1-6)]Man(b1-4)GlcNAc(b1-4)GlcNAc
# In short: as §1
# [7] = target: GlcNAc(b1-2)[GlcNAc(b1-6)]Man(a1-6)[GlcNAc(b1-2)Man(a1-3)]Man(b1-4)GlcNAc(b1-4)[Fuc(a1-6)]GlcNAc
# In short: as §1
# [8] = target: GlcNAc(b1-3)Gal(b1-4)GlcNAc(b1-3)Gal(b1-4)GlcNAc(b1-2)Man(a1-3)[GlcNAc(b1-3)Gal(b1-4)GlcNAc(b1-3)Gal(b1-4)GlcNAc(b1-2)Man(a1-6)]Man(b1-4)GlcNAc(b1-4)[Fuc(a1-6)]GlcNAc
# In short: as §1
# [9] = target: GlcNAc(b1-3)Gal(b1-4)GlcNAc(b1-3)Gal(b1-4)GlcNAc(b1-3)Gal(b1-4)GlcNAc(b1-3)Gal(b1-4)GlcNAc(b1-2)[GlcNAc(b1-3)Gal(b1-4)GlcNAc(b1-3)Gal(b1-4)GlcNAc(b1-3)Gal(b1-4)GlcNAc(b1-3)Gal(b1-4)GlcNAc(b1-6)]Man(a1-6)[GlcNAc(b1-3)Gal(b1-4)GlcNAc(b1-3)Gal(b1-4)GlcNAc(b1-3)Gal(b1-4)GlcNAc(b1-3)Gal(b1-4)GlcNAc(b1-2)Man(a1-3)]Man(b1-4)GlcNAc(b1-4)[Fuc(a1-6)]GlcNAc
# In short: as §1
# [10] = target: GlcNAc(b1-3)[GlcNAc(b1-4)][GlcNAc(b1-6)]GlcNAc
# In short: as §1
# [11] = target: GlcNAc(b1-4)GlcNAc(b1-4)GlcNAc(b1-4)GlcNAc(b1-4)GlcNAc
# In short: as §1
# Man(a1-3)[Man(a1-6)]Man = target: Man(a1-3)[Man(a1-6)]Man
# In short: as §1
# [12] = target: Man(a1-3)[Man(a1-6)]Man(a1-6)[Man(a1-2)Man(a1-3)]Man(b1-4)GlcNAc(b1-4)GlcNAc
# In short: as §1
# [13] = target: Neu5Ac(a2-3)Gal(b1-3)[Fuc(a1-4)]GlcNAc
# In short: as §1
# [14] = target: Neu5Ac(a2-3)Gal(b1-3)]Neu5Ac(a2-3)Gal(b1-4)]GlcNAc
# In short: as §1
# [15] = target: Neu5Ac(a2-3)Gal(b1-4)GlcNAc(b1-2)Man(a1-3)[GlcNAc(b1-4)][Neu5Ac(a2-3)Gal(b1-4)GlcNAc(b1-2)Man(a1-6)]Man(b1-4)GlcNAc(b1-4)GlcNAc
# In short: as §1
# [16] = target: Neu5Ac(a2-3)Gal(b1-4)GlcNAc(b1-2)Man(a1-3)[Neu5Ac(a2-3)Gal(b1-4)GlcNAc(b1-2)Man(a1-6)]Man(b1-4)GlcNAc(b1-4)[Fuc(a1-6)]GlcNAc
# In short: as §1
# [17] = target: Neu5Ac(a2-3)Gal(b1-4)GlcNAc(b1-3)Gal(b1-4)GlcNAc(b1-3)Gal(b1-4)GlcNAc
# In short: as §1
# [18] = target: Neu5Ac(a2-3)Gal(b1-4)[Fuc(a1-3)]GlcNAc(b1-3)GalNAc
# In short: as §1
# [19] = target: Neu5Ac(a2-8)Neu5Gc(a2-3)Gal(b1-4)GlcNAc
# In short: as §1
binder,measurement,setting,value
PX9961KLbvu-535-38-535 (Bacteroides vulgatus) (protein) DKAYTDAESYTKGLHKIYSVWALSGQDGSSSSDISGLDAGNTALLRCWWTLQEQPTDEMKNAWNDAWCTEVNYMTWTTNKVEPIEGVYQRCMYIVALVNEFLKNIPNAPESIDKESYIAQARFNRAFAYYVLMDMFALPPFITEKNYSIEPAPLSREDLFNWIEAELNEIKPNLPSPRSEYGVADQAVASALLARMYLNAEIYTGKARYTECINACNEVIKAGYQLADNYADLFKADNGENPDTKKEIIYPIIFDGDKTQSWGMAAIIIGARGAEDKDVLLAHSGVDQGWAGFRATSNLVHLFDFQNDEEPKASEIQDKRGIFYDKGRSIDITSSVSGTFETEGWSVFKFSNLNSNGQPGKNTLWVDTDFPMFRLGDIYLMYAEAVARGGEGSKASAVEYINALRKRAYGDDKHNISENWLEENNFRNLLDERGRELYWEGIRRTDLVRFDLLTSGSYTWDFKGGINTGVGVNKRYNVYPIPVTDLTVNGNLQQNEGY,glycan array binding signal (z-score),Gal3S(b1-3)GalNAc,-0.326
same,glycan array binding signal (z-score),Gal3S(b1-4)Glc,1.38
same,glycan array binding signal (z-score),Gal6S(b1-3)GlcNAc,0.63
same,glycan array binding signal (z-score),Gal6S(b1-3)GlcNAc6S,1.44
same,glycan array binding signal (z-score),GalNAc(b1-3)GalNAc,-0.606
same,glycan array binding signal (z-score),[1],-0.094
same,glycan array binding signal (z-score),Glc(b1-4)Glc,-0.497
same,glycan array binding signal (z-score),GlcA(b1-3)Gal,-0.742
same,glycan array binding signal (z-score),[2],-0.814
same,glycan array binding signal (z-score),[3],0.673
same,glycan array binding signal (z-score),[4],0.183
same,glycan array binding signal (z-score),[5],-0.632
same,glycan array binding signal (z-score),[6],1.4
same,glycan array binding signal (z-score),[7],0.105
same,glycan array binding signal (z-score),[8],1.82
same,glycan array binding signal (z-score),[9],1.39
same,glycan array binding signal (z-score),[10],-0.666
same,glycan array binding signal (z-score),[11],-0.429
same,glycan array binding signal (z-score),Man(a1-3)[Man(a1-6)]Man,-0.077
same,glycan array binding signal (z-score),[12],0.357
same,glycan array binding signal (z-score),[13],1.01
same,glycan array binding signal (z-score),[14],-0.578
same,glycan array binding signal (z-score),[15],-0.451
same,glycan array binding signal (z-score),[16],0.475
same,glycan array binding signal (z-score),[17],-0.106
same,glycan array binding signal (z-score),[18],0.19
same,glycan array binding signal (z-score),[19],19.4
